Measured values as given in PubChem BioAssay (NCI).
Compounds without any hit were thinned out: in the full panel of roughly 79,000, 15% have a hit. A number with no mark means an inactive call. Active and inactive are the calls of the source. No stated cut-off is given here; in the data, active means growth inhibition above about 70%; inactive means the rest.

Assays:
[1] = NCI Yeast Anticancer Drug Screen. Data for the rad50 strain (AID 155);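 further: 0% = growth of vehicle-only cultures of the same strain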; details: S. cerevisiae rad50 strain growth inhibition, active compounds read high
In short: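 Growth of the mutant yeast was measured after compound exposure and referenced to vehicle-treated cultures.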

[2] = NCI Yeast Anticancer Drug Screen. Data for the mec2-1 strain (AID 157); details: S. cerevisiae mec2-1 strain, active compounds read high
In short: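 mec2-1 yeast strain, carrying an alteration in DNA damage repair or cell cycle control, was exposed to compounds; growth inhibition was measured relative to vehicle-treated controls.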

[3] = NCI Yeast Anticancer Drug Screen. Data for the sgs1 mgt1 strain (AID 161);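 further: 0% = growth of cultures given vehicle only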; details: S. cerevisiae sgs1 mgt1 strain, active compounds read high
In short: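 Growth of a repair-deficient yeast mutant was monitored after compound treatment and expressed as inhibition relative to vehicle-treated cultures.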

[4] = NCI Yeast Anticancer Drug Screen. Data for the cln2 rad14 strain (AID 165);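 further: 0% = growth equal to vehicle treated cultures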; details: S. cerevisiae cln2 rad14 strain, active compounds read high
In short: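 Yeast carrying cln2 and rad14 alterations (cell cycle control and DNA damage repair) were exposed to compounds. Growth inhibition was measured against vehicle-treated controls.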

[5] = NCI Yeast Anticancer Drug Screen. Data for the bub3 strain (AID 167); details: S. cerevisiae bub3 mutant strain, active compounds read high
In short: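 Whole-cell yeast assay. The mutant strain was incubated with compounds, and growth inhibition was determined by comparison with vehicle-treated cells.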

[6] = NCI Yeast Anticancer Drug Screen. Data for the mlh1 rad18 strain (AID 175); details: S. cerevisiae mlh1 rad18 strain growth inhibition, active compounds read high
In short: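 Growth inhibition of the yeast strain was measured after compound exposure and expressed relative to vehicle-treated controls. The strain carries defined defects in DNA damage repair.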

[7] = at 5.0 µM (retest, dose inferred, filed as 0.5)
[8] = at 50.0 µM (retest, dose inferred, filed as 5.0)

Row | SMILES | growth inhibition [1, 7] | growth inhibition [1, 8] | growth inhibition ([1]; at 50.0 µM) | growth inhibition [2, 7] | growth inhibition [2, 8] | growth inhibition ([2]; at 50.0 µM) | growth inhibition [3, 7] | growth inhibition [3, 8] | growth inhibition ([3]; at 50.0 µM) | growth inhibition [4, 7] | growth inhibition [4, 8] | growth inhibition ([4]; at 50.0 µM) | growth inhibition [5, 7] | growth inhibition [5, 8] | growth inhibition ([5]; at 50.0 µM) | growth inhibition [6, 7] | growth inhibition [6, 8] | growth inhibition ([6]; at 50.0 µM)
1 | O=C(C(=S)c1ccccc1)N(Cc1ccccc1)Cc1ccccc1 | -2% | 44% | 79.3% (active) | 1% | 25% | 88.9% (active) | 0% | 48% | 95.9% (active) | 0% | 27% | 59.4% | 4% | 41% | 93.8% (active) | 2% | 50% | 94.4% (active)
2 | CCC/C(=N\O)S(=O)(=O)c1ccc(NN=O)nc1 | -18% | -11% | -22.1% | -20% | 1% | -26.8% | 3% | -11% | -36.1% | -31% | -13% | 34.5% | -33% | -18% | -4.4% | -33% | -21% | -28%
3 | CNc1ccc([N+](=O)[O-])cc1 | -4% | 13% | 43% | 1% | 9% | 12.8% | -1% | 11% | -5.2% | 2% | 1% | 22.9% | -1% | 14% | 31.1% | 0% | 19% | 10.3%
4 | Cc1ccccc1NC(=O)c1cc2cc(N=Nc3ccccc3C(=O)O)ccc2oc1=O | 7% | 81% (active) | 91.4% (active) | -10% | 65% | 83.5% (active) | 15% | 90% (active) | 96.5% (active) | 9% | 46% | 90.3% (active) | 7% | 78% (active) | 82.7% (active) | 8% | 49% | 96.5% (active)
5 | C/C(=N\NC(=S)N1CCC(C)CC1)c1cccc2cccnc12 | -5% | 98% (active) | 62.6% | -9% | 98% (active) | -6.1% | 0% | 98% (active) | 83.2% (active) | -10% | 98% (active) | 14.2% | 2% | 98% (active) | 6.05% | -8% | 99% (active) | 6.35%
6 | CC(Cc1ccccc1)NNC(C)Cc1ccccc1 (stereo not given) | 10% | 81% (active) | 99.5% (active) | 4% | 64% | 96.2% (active) | 11% | 90% (active) | 75.5% (active) | -39% | 63% | 83.2% (active) | 16% | 91% (active) | 94.5% (active) | 7% | 83% (active) | 99.5% (active)
7 | COc1cccc2c1C1c3ccccc3Sc3cccc(c31)O2 (stereo not given) | 6% | 3% | 5.2% | 6% | 3% | 18.3% | 4% | 3% | 19.6% | 1% | -21% | 40.2% | -1% | -2% | 43.9% | 4% | 1% | 21.1%
8 | O=C1/C(=C/c2cccc(O)c2)COc2ccccc21 | 21% | 95% (active) | 93.8% (active) | 34% | 98% (active) | 96.1% (active) | 63% | 98% (active) | 96.2% (active) | 9% | 95% (active) | 91.6% (active) | 58% | 95% (active) | 95.8% (active) | 77% (active) | 97% (active) | 96.8% (active)
9 | CCCCc1c(O)c(N=NC(=O)C[n+]2ccccc2)c2ccccc2c1O | -2% | 10% | 8.55% | -3% | 32% | 11.6% | 2% | 27% | 17.8% | 2% | -3% | 40.1% | -3% | -1% | 13.5% | -2% | 21% | 4.75%
10 | OCCc1ccccc1C(c1ccccc1)c1ccccc1 | 5% | 98% (active) | 99.3% (active) | -4% | 99% (active) | 99.4% (active) | 1% | -16% | 99.2% (active) | 8% | 99% (active) | 98.8% (active) | 0% | 99% (active) | 99.2% (active) | 4% | 99% (active) | 98.9% (active)
11 | CCOC(=O)C(=C=Cc1cccs1)C(=O)c1ccccc1 | 16% | 84% (active) | 87% (active) | -14% | 95% (active) | 90.5% (active) | 3% | 92% (active) | 90.8% (active) | -10% | 91% (active) | 90.7% (active) | -13% | 97% (active) | 89.8% (active) | -10% | 94% (active) | 83.9% (active)
12 | O=[N+]([O-])C1=Cc2cc(Cl)ccc2OC1c1cccc2ccccc12 (stereo not given) | 98% (active) | 83% (active) | 80.5% (active) | 97% (active) | 81% (active) | 88.2% (active) | 97% (active) | 86% (active) | 84.2% (active) | 97% (active) | 80% (active) | 87.1% (active) | 97% (active) | 91% (active) | 85.5% (active) | 98% (active) | 87% (active) | 75.8% (active)
13 | CCN(CC)CCSCCCNc1cc(OC)cc2cccnc12 | -1% | 24% | 67.5% | 6% | 29% | 59.6% | 13% | 54% | 71% (active) | 8% | 32% | 78% (active) | 10% | 54% | 54% | 7% | 28% | 65.3%
14 | O=C1OCCCN1/N=C/c1ccc([N+](=O)[O-])o1 | 16% | 59% | 82% (active) | 4% | 31% | 55% | 10% | 65% | 84.8% (active) | 2% | 32% | 42.3% | 8% | 62% | 52.3% | 24% | 78% (active) | 89.2% (active)
15 | Cc1cc(C)nc(NS(=O)(=O)c2ccc(Nc3nc(-c4cccc([N+](=O)[O-])c4)cs3)cc2)n1 | 14% | 99% (active) | 23.1% | -1% | 99% (active) | 30.5% | 7% | 99% (active) | 47.6% | -26% | 98% (active) | 51.9% | 34% | 99% (active) | 75.2% (active) | 5% | 99% (active) | 53%
16 | CCCCN(CCCC)CCC(=O)c1ccc2c(ccc3ccccc32)c1 | 19% | 99% (active) | 96.3% (active) | 7% | 99% (active) | 95.5% (active) | 20% | 99% (active) | 98.8% (active) | 21% | 99% (active) | 87% (active) | 47% | 98% (active) | 99% (active) | 12% | 99% (active) | 98.8% (active)
17 | CCC(CC)C(c1ccc(O)cc1)c1ccc(O)cc1 | 92% (active) | 99% (active) | 99.5% (active) | 83% (active) | 100% (active) | 99.5% (active) | 88% (active) | 77% (active) | 99.6% (active) | 97% (active) | 100% (active) | 99.2% (active) | 75% (active) | 98% (active) | 99.7% (active) | 95% (active) | 100% (active) | 99.5% (active)
18 | CC(/C=C/c1ccc(Cl)cc1)=N\NC(N)=S | 11% | 44% | 68.2% | -1% | 29% | 69% | 1% | 59% | 49.4% | 12% | 32% | 47.1% | 1% | 38% | 50% | 16% | 54% | 60.5%
19 | CCCCCN(CCCCC)C(=S)Nc1ccccc1 | -36% | 67% | 84.9% (active) | -5% | 85% (active) | 80.5% (active) | -19% | 83% (active) | 77% (active) | -22% | 74% (active) | 80.9% (active) | 1% | 94% (active) | 87.8% (active) | -4% | 90% (active) | 89.4% (active)
20 | CC(C)(C)OC(=O)c1ccc(NCC2=C(Br)C(=O)C=CC2=O)cc1 | 18% | 98% (active) | 89.8% (active) | 12% | 99% (active) | 94% (active) | 15% | 97% (active) | 83.4% (active) | 5% | 94% (active) | 89.1% (active) | 0% | 96% (active) | 80.8% (active) | 14% | 99% (active) | 89.5% (active)
